# According to PubChem BioAssay (NCI):
# This is part of a sample that, as a whole, favours compounds with a hit. Of some 83,000 tested, about 20% had one in any assay.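 Method: cells in 96-well plates; compound added at one concentration; 48 h incubation; percent growth measured; values under 10 scored active.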 Unmarked numbers belong to inactive results. Active and inactive are the calls of the source. Starred links: 1 amine or outer side, 2 acyl side, 3 side chain; linkers in the order of their positions; H or OH if unused. Positions of bridges follow the written chain, without caps; N, C: chain ends. Non-standard residues stand in square brackets, D forms with d. Residues, ends and D or L forms follow the SMILES beside them. Chains are numbered I, II in the order given. Actinocin(9to1) = Cc1c2oc3c(C)ccc(C(=O)[*:1])c3nc-2c(C(=O)[*:2])c(N)c1=O; aThr = C[C@H](O)[C@H](N)C(=O)O; NMeV = CN[C@H](C(=O)O)C(C)C; Sar = CNCC(=O)O
# Tests used:
# Assay in all cases: NCI-60 one-dose screen, 48 h (100 = growth as untreated, 0 = no growth, -100 = all killed)
# DU-145 prostate = system: DU-145 prostate
# MALME-3M melanoma = system: MALME-3M melanoma
# MDA-MB-231 breast = system: MDA-MB-231 breast
# RXF 393 renal = system: RXF 393 renal
# SF-268 CNS = system: SF-268 CNS
# SF-295 CNS = system: SF-295 CNS
# SF-539 CNS = system: SF-539 CNS
# UACC-257 melanoma = system: UACC-257 melanoma
# HCT-15 colon = system: HCT-15 colon
# HT29 colon = system: HT29 colon
# SNB-75 CNS = system: SNB-75 CNS
# SNB-19 CNS = system: SNB-19 CNS
# U251 CNS = system: U251 CNS
# PC-3 prostate = system: PC-3 prostate
# SK-MEL-5 melanoma = system: SK-MEL-5 melanoma
# LOX IMVI melanoma = system: LOX IMVI melanoma
# SK-MEL-28 melanoma = conditions: 10 µM
# K-562 leukemia = system: K-562 leukemia
# M14 melanoma = conditions: 10 µM
# SK-MEL-2 melanoma = system: SK-MEL-2 melanoma
compound,measurement,setting,value
CSc1ccc2c(c1)C(N1CCN(C)CC1)Cc1ccccc1S2 (configuration not stated),growth,DU-145 prostate; 10 µM,34%
same,growth,MALME-3M melanoma; 10 µM,-46.6% (active)
same,growth,MDA-MB-231 breast; 10 µM,-11.6% (active)
same,growth,RXF 393 renal; 10 µM,25.1%
same,growth,SF-268 CNS; 10 µM,36.7%
same,growth,SF-295 CNS; 10 µM,44.1%
same,growth,SF-539 CNS; 10 µM,60.1%
same,growth,UACC-257 melanoma; 10 µM,-61.6% (active)
same,growth,HCT-15 colon; 10 µM,10.3%
same,growth,HT29 colon; 10 µM,-15.9% (active)
same,growth,SNB-75 CNS; 10 µM,0.687% (active)
same,growth,SNB-19 CNS; 10 µM,54.7%
same,growth,U251 CNS; 10 µM,33.3%
same,growth,PC-3 prostate; 10 µM,26.5%
same,growth,SK-MEL-5 melanoma; 10 µM,-86.6% (active)
same,growth,LOX IMVI melanoma; 10 µM,-5.64% (active)
same,growth,SK-MEL-28 melanoma,-63.8% (active)
Cc1cc(NCCCN(C)C)c2ccc3c(ccc4c(NCCCN(C)C)cc(C)nc43)c2n1,growth,DU-145 prostate; 10 µM,-92.6% (active)
same,growth,K-562 leukemia; 10 µM,-52.9% (active)
same,growth,MALME-3M melanoma; 10 µM,-89.2% (active)
same,growth,MDA-MB-231 breast; 10 µM,-77.4% (active)
same,growth,RXF 393 renal; 10 µM,-83.4% (active)
same,growth,SF-268 CNS; 10 µM,-86.1% (active)
same,growth,SF-295 CNS; 10 µM,-76.2% (active)
same,growth,SF-539 CNS; 10 µM,-96% (active)
same,growth,UACC-257 melanoma; 10 µM,-51.6% (active)
same,growth,M14 melanoma,-82.9% (active)
same,growth,HCT-15 colon; 10 µM,-34.6% (active)
same,growth,HT29 colon; 10 µM,-50.9% (active)
same,growth,SNB-75 CNS; 10 µM,-90% (active)
same,growth,SNB-19 CNS; 10 µM,-32.8% (active)
same,growth,U251 CNS; 10 µM,-30.5% (active)
same,growth,PC-3 prostate; 10 µM,-56.3% (active)
same,growth,SK-MEL-5 melanoma; 10 µM,-97.6% (active)
same,growth,LOX IMVI melanoma; 10 µM,-76% (active)
same,growth,SK-MEL-28 melanoma,-97.6% (active)
same,growth,SK-MEL-2 melanoma; 10 µM,-62.8% (active)
"Cc1c2oc3c(C)ccc(C(=O)N[C@@H]4C(=O)N[C@H](C(C)C)C(=O)N5CCC[C@H]5C(=O)N(C)CC(=O)N(C)[C@@H](C(C)C)C(=O)O[C@H]4C)c3nc-2c(C(=O)N[C@@H]2C(=O)N[C@H](C(C)C)C(=O)N3CCC[C@H]3C(=O)N(C)CC(=O)N(C)[C@@H](C(C)C)C(=O)O[C@H]2C)c(N)c1=O (I: [aThr][dV]P[Sar][NMeV] / II: [aThr][dV]P[Sar][NMeV]; ester I:1-I:C, II:1-II:C; linker I:N-II:N via Actinocin(9to1))",growth,DU-145 prostate; 0.0025 µM,41.6%
same,growth,DU-145 prostate; 10 µM,-30.5% (active)
same,growth,K-562 leukemia; 0.0025 µM,18.8%
same,growth,K-562 leukemia; 10 µM,0.49% (active)
same,growth,MALME-3M melanoma; 0.0025 µM,66.3%
same,growth,MALME-3M melanoma; 10 µM,-61.4% (active)
same,growth,MDA-MB-231 breast; 0.0025 µM,64.2%
same,growth,MDA-MB-231 breast; 10 µM,-2.13% (active)
same,growth,RXF 393 renal; 0.0025 µM,31.1%
same,growth,RXF 393 renal; 10 µM,-45.9% (active)
same,growth,SF-268 CNS; 0.0025 µM,46.1%
same,growth,SF-268 CNS; 10 µM,-9.34% (active)
same,growth,SF-295 CNS; 0.0025 µM,62.4%
same,growth,SF-295 CNS; 10 µM,-8.12% (active)
same,growth,SF-539 CNS; 0.0025 µM,25.5%
same,growth,SF-539 CNS; 10 µM,-54.7% (active)
same,growth,UACC-257 melanoma; 0.0025 µM,30.6%
same,growth,UACC-257 melanoma; 10 µM,-29.8% (active)
same,growth,HCT-15 colon; 0.0025 µM,74.4%
same,growth,HCT-15 colon; 10 µM,2.4% (active)
same,growth,HT29 colon; 0.0025 µM,29.4%
same,growth,HT29 colon; 10 µM,-24.1% (active)
same,growth,SNB-75 CNS; 0.0025 µM,39.6%
same,growth,SNB-75 CNS; 10 µM,-73.6% (active)
same,growth,SNB-19 CNS; 0.0025 µM,38.2%
same,growth,SNB-19 CNS; 10 µM,-0.258% (active)
same,growth,U251 CNS; 0.0025 µM,22.1%
same,growth,U251 CNS; 10 µM,6.96% (active)
same,growth,PC-3 prostate; 0.0025 µM,42.8%
same,growth,PC-3 prostate; 10 µM,0.295% (active)
same,growth,SK-MEL-5 melanoma; 0.0025 µM,30.8%
same,growth,SK-MEL-5 melanoma; 10 µM,-94.8% (active)
same,growth,LOX IMVI melanoma; 0.0025 µM,24.3%
same,growth,LOX IMVI melanoma; 10 µM,9.98% (active)
same,growth,SK-MEL-2 melanoma; 0.0025 µM,75.4%
same,growth,SK-MEL-2 melanoma; 10 µM,-53.1% (active)
COc1cc(C(C)(C)C)cc(OC)c1C(O)(c1c(OC)cc(C(C)(C)C)cc1OC)c1c(OC)cc(C(C)(C)C)cc1OC,growth,DU-145 prostate; 10 µM,-100% (active)
same,growth,K-562 leukemia; 10 µM,-89.4% (active)
same,growth,MALME-3M melanoma; 10 µM,-80.8% (active)
same,growth,MDA-MB-231 breast; 10 µM,-85.2% (active)
same,growth,RXF 393 renal; 10 µM,-27.4% (active)
same,growth,SF-268 CNS; 10 µM,-77% (active)
same,growth,SF-295 CNS; 10 µM,-78.9% (active)
same,growth,UACC-257 melanoma; 10 µM,-46.1% (active)
same,growth,M14 melanoma,-94.6% (active)
same,growth,HCT-15 colon; 10 µM,-85.8% (active)
same,growth,HT29 colon; 10 µM,-100% (active)
same,growth,SNB-75 CNS; 10 µM,-94.1% (active)
same,growth,SNB-19 CNS; 10 µM,-96.1% (active)
same,growth,U251 CNS; 10 µM,-91.6% (active)
same,growth,PC-3 prostate; 10 µM,-86.8% (active)
same,growth,SK-MEL-5 melanoma; 10 µM,-93.7% (active)
same,growth,LOX IMVI melanoma; 10 µM,-69.2% (active)
same,growth,SK-MEL-28 melanoma,-99.4% (active)
same,growth,SK-MEL-2 melanoma; 10 µM,-59.1% (active)
CCCCCCCCCCCCCCCCCN,growth,DU-145 prostate; 10 µM,114%
same,growth,K-562 leukemia; 10 µM,103%
same,growth,MALME-3M melanoma; 10 µM,98%
same,growth,MDA-MB-231 breast; 10 µM,93%
same,growth,RXF 393 renal; 10 µM,98.7%
same,growth,SF-268 CNS; 10 µM,113%
same,growth,SF-295 CNS; 10 µM,99.1%
same,growth,SF-539 CNS; 10 µM,94.2%
same,growth,UACC-257 melanoma; 10 µM,99.2%
same,growth,M14 melanoma,104%
same,growth,HCT-15 colon; 10 µM,104%
same,growth,HT29 colon; 10 µM,98.9%
same,growth,SNB-75 CNS; 10 µM,92.6%
same,growth,SNB-19 CNS; 10 µM,102%
same,growth,U251 CNS; 10 µM,96.3%
same,growth,PC-3 prostate; 10 µM,92.3%
same,growth,SK-MEL-5 melanoma; 10 µM,103%
same,growth,LOX IMVI melanoma; 10 µM,102%
same,growth,SK-MEL-28 melanoma,101%
same,growth,SK-MEL-2 melanoma; 10 µM,110%
